The whole screen tested about 69,000 compounds, of which about 950 (1.4%) showed an effect of 50% or more. Many of the other results were omitted from the sample, so strong results are more common in it than they were.

In this assay the test system is Mycobacterium tuberculosis. In words: Cornell M. t heat shock assay. Also: in the data most compounds retested in dose-response had high values. In kind it is functional, organism-based. Details: dose or concentration left out as unconfirmed.
As for `Cc1cnn(CC2CN(c3ncnc4ccsc34)CCO2)c1` (centres undefined), the “Percent Effect” value is 28.88%.
In the case of `CS(=O)(=O)NCc1cnc2n1CCN(Cc1ccccn1)CC2.O=C(O)C(F)(F)F`, the “Percent Effect” value is -38.1%.
`c1ccc(O[C@H]2C[C@@H]3CN(Cc4cnccn4)C[C@@H]3C2)cc1`: the “Percent Effect” value is -8.402%.
For `O=C1C[C@H]2CC[C@@H](CN1)N2C1CCSCC1`, the “Percent Effect” value was 14.33%.
Next, `CC(O)CN1CCC(CNCc2c[nH]nc2C(C)(C)C)CC1` (centres undefined): 0.7064%; `COCCNC(=O)Cn1c(-c2cccc(F)c2)nc(C)c(CCO)c1=O`: 66.78%.
On to `Cc1nc(C2CCNC2)nc2c1CCC(=O)N2CC(C)C.Cl` (centres undefined), for which the “Percent Effect” value is recorded as -0.8245%.
Next, `Cc1nn(C)c(C)c1S(=O)(=O)N1C[C@@H]2C[C@@H](C)O[C@@H]2C1.O=C(O)C(F)(F)F`: 3.558%; `COCc1nn(C(C)C)c2c1CCN(Cc1nccs1)C2.O=C(O)C(F)(F)F`: -16.62%; `COCCN1CCC2(C1)c1ccccc1S(=O)(=O)N2C.O=C(O)C(F)(F)F` (centres undefined): 24.71%.
Turning to `CN(CC1CCN(c2ccccc2)C1)c1ccc(Cn2ccnc2)cn1` (centres undefined), the “Percent Effect” value is listed as 105.3%.
Then `O=C(O)Cn1ccc(=O)c2ccc(Cl)cc21`, with -0.616%.
Regarding `COc1ccc(C)cc1CN1CCCC1c1noc(C2CC2)n1` (centres undefined), the “Percent Effect” value is listed as 82.36%.
For `Cc1cccc(CN(Cc2ccccn2)Cc2ncc(C(C)(C)C)o2)c1`, the “Percent Effect” value was determined as 77.52%.
Consider `O=c1cc(CN2CCCC2)nc2n1CCCN(CC1CCOCC1)C2`, for which the “Percent Effect” value is on record as -14.03%.
Then `N#Cc1cccc(CN2CC[C@@H]3[C@@H]2CC(=O)N3Cc2ccncc2)c1.O=C(O)C(F)(F)F.O=C(O)C(F)(F)F`, with 1.363%.
Next, `CNc1cc(CCNS(=O)(=O)c2ccccc2)nc(-c2ccccn2)n1`: 99.14%.
On to `O=C(O)C(F)(F)F.c1nc2c(c(C3CC3)n1)CCN(CC1CCOC1)CC2` (centres undefined), for which the “Percent Effect” value worked out at 4.72%.
Then `c1cc(-c2cncnc2)cc(-c2ccn(CC3CCNC3)n2)c1` (centres undefined), with 8.343%; and `CCN(CC)C(=O)CSc1nnc(CCNC(=O)OC(C)(C)C)o1`, with 3.451%; and `Cl.NC(=O)CCc1cccc(C2CCNCC2)n1`, with 3.085%.
Next, `Cc1nc(CN2C[C@@H]3CN(C(=O)C4CC4)C[C@@H]3C2=O)cs1.O=C(O)C(F)(F)F`: -7.229%.
As for `CC1(C)CC(N(Cc2cccnc2)Cc2cccc(F)c2)CC(C)(C)N1.O=C(O)CC(O)(CC(=O)O)C(=O)O`, the “Percent Effect” value was found to be -20.05%.
`FC(F)(F)c1ccccc1CN1CCOC[C@H](Oc2cccnc2)C1`: the “Percent Effect” value is on record as -28.03%.
In the case of `CN(Cc1cncnc1)[C@@H]1CN(C(=O)c2ccco2)[C@@H]2CCCO[C@H]12.O=C(O)C(F)(F)F`, the “Percent Effect” value stood at 50.13%.
Next, `COc1ccccc1N1CCC(CNCc2cccc(O)c2)C1` (centres undefined): 14.53%.
Then `COc1ccc(CN2C[C@@H]3CC[C@H](C2)N(S(=O)(=O)C2CC2)C3)cc1`, with -4.175%; and `Cl.c1cnc(Nc2cc(CCC3CCCNC3)ccn2)cn1` (centres undefined), with 5.615%.
In the case of `CC(C)NC(=O)CC1COC2(CCN(Cc3ccsc3)CC2)C1.O=C(O)C(F)(F)F` (centres undefined), the “Percent Effect” value is recorded as -6.674%.
For `CSc1ccc(CNC(c2ccc(F)cc2)c2nccn2C)cc1` (centres undefined), the “Percent Effect” value came to 112.9%.
Take `Cc1ccc2c(c1)C1(CCNCC1)CC2OCC1CC1` (centres undefined): the “Percent Effect” value amounted to 13.82%.
In the case of `Cc1cc(C)nc(N2CCCC(c3cccc(-n4ccnc4)n3)C2)n1` (centres undefined), the “Percent Effect” value was found to be 68.58%.
Consider `O=C1CCCC2=C1C(c1ccc(Cl)cc1Cl)Nc1nonc1N2` (centres undefined), for which the “Percent Effect” value is given as 15.96%.
Then `CCCC1CCCN(Cc2csc(-c3ncccn3)n2)CC1` (centres undefined), with 31.96%.
With `CN(C)CCO[C@@H]1CC[C@H]2[C@H]1OCCN2C(=O)COc1ccccc1.O=C(O)C(F)(F)F`, the “Percent Effect” value amounted to 10.1%.
As to `CNc1cncc(C2CCCN2Cc2ccccn2)n1` (centres undefined), the “Percent Effect” value is -4.503%.
With `CNc1cncc(C2CCCN2S(=O)(=O)c2ccccc2)n1` (centres undefined), the “Percent Effect” value is given as -16.46%.
For the compound `Cc1ncc2c(n1)C1(CCN(C(=O)C3CC3)CC1)OCC2.Cl`, the “Percent Effect” value was 6.327%.
As for `Cn1cc(C[C@H]2[C@H](N3CCOCC3)CCN2C(=O)c2ccco2)cn1.O=C(O)C(F)(F)F`, the “Percent Effect” value was 6.591%.
As to `CCOCC1CN(C(=O)c2cc(C)oc2C)Cc2c1cnn2C.O=C(O)C(F)(F)F` (centres undefined), the “Percent Effect” value was 38.21%.
For `CCN(CC)C(=O)Cn1ccc2cc(NC(=O)NC3CC3)ccc21`, the “Percent Effect” value turned out to be 61.18%.
Then `Cc1ccccc1OCC1CCCN(c2cc(N)nc(N)n2)C1` (centres undefined), with 94.51%; and `CS(=O)(=O)CCNCc1ccc(OCc2cscn2)cc1`, with -2.969%.
As to `Cc1cccc(CN2CCc3ncnc(C4CC4)c3CC2)n1.O=C(O)C(F)(F)F`, the “Percent Effect” value was determined as -23.65%.
In the case of `Clc1cccc(N2CCC(NCc3cc[nH]n3)C2)c1` (centres undefined), the “Percent Effect” value is recorded as -2.653%.
On to `COCCN1CCC(C)(c2cc(O)[nH]n2)CC1`, for which the “Percent Effect” value is listed as -2.336%.
Take `Cc1cnn(CCNCc2csc(COc3ccccc3)n2)c1`: the “Percent Effect” value was 103.7%.
On to `CCc1n[nH]c(C(=O)NCCn2ccc(C)n2)c1C`, for which the “Percent Effect” value turned out to be -5.809%.
For the compound `CC(C)Cn1cncc1CNC(=O)c1cccc(CC2CCNCC2)c1`, the “Percent Effect” value stood at -17.32%.
Turning to `NCCc1c(-c2ccccc2)[nH][nH]c1=O.O=C(O)C(=O)O`, the “Percent Effect” value was -25.01%.
On to `Cc1noc(C)c1C(=O)N1Cc2ncn(C)c2C(COCC2CC2)C1.O=C(O)C(F)(F)F` (centres undefined), for which the “Percent Effect” value is recorded as 16.79%.
In the case of `CCn1nc(C)c(-c2cncn2Cc2ccccc2CN(C)C)c1C.Cl`, the “Percent Effect” value is listed as 2.066%.
Regarding `CC(=O)N1CC2(CCNCC2)c2cc(Cl)ccc21.Cl`, the “Percent Effect” value was 3.682%.
Next, `CCOc1cccc2c1OCC(=O)N(c1ccc3c(c1)OCCO3)C2`: 11.44%.
Then `CCc1ccc(CN2C[C@H](OC)[C@H]3COC[C@H]32)o1.O=C(O)C(F)(F)F`, with 46.3%; and `Cc1nnc([C@@]23CCO[C@@H]2CCN(S(C)(=O)=O)C3)o1`, with -10.32%; and `Cn1ccc(C(=O)N2C[C@@H]3OCCN(c4ncccn4)[C@@H]3C2)n1.O=C(O)C(F)(F)F`, with -20%.
Take `O=C(N[C@H]1CCCC[C@@H]1O)c1ccc2nc(-c3ccccc3)[nH]c2c1`: the “Percent Effect” value was found to be 0.8647%.
As for `Cn1cnc2c1CCN(Cc1csc(-c3ccccc3)n1)C2`, the “Percent Effect” value is -8.138%.
Take `Cc1cc(-c2cnn(CCNC(=O)c3cc[nH]n3)c2C2CC2)on1`: the “Percent Effect” value came out at 53.69%.
For `CCc1nc(CN2CCCN(C(=O)c3cn[nH]c3CC)CC2)cs1`, the “Percent Effect” value came out at 52.06%.
As to `CCCN(C(=O)c1cccnc1)c1nc2c(s1)CCc1c-2cnn1C`, the “Percent Effect” value stood at 19.23%.
On to `COc1ccc(C[C@H]2CN(Cc3ccoc3)CC[C@H]2OC)cc1.O=C(O)C(F)(F)F`, for which the “Percent Effect” value was determined as 23.61%.
As for `COc1ccc(CN(C)[C@@H]2COC[C@H]2c2ccc(F)cc2)cc1.O=C(O)CC(O)(CC(=O)O)C(=O)O`, the “Percent Effect” value is -8.721%.
For `COCCN1C[C@H]2CC[C@@H]1CN(Cc1nc3ccccc3n1C)C2`, the “Percent Effect” value was found to be 78.75%.
Then `Cc1cccc2c1OCCCC2NCc1nnc2n1CCCCC2` (centres undefined), with -4.885%.
Then `O=C(Nc1ccc(N2CCCC2)nc1)N1CCc2sccc2C1`, with 0.2913%.
Turning to `CNC(=O)c1cccc(CNC(C)c2cc(C)ccc2OC(F)F)c1` (centres undefined), the “Percent Effect” value is given as -18.66%.
Then `Cc1ccc(CN(CCCn2ccnc2)Cc2c[nH]cn2)s1.O=C(O)CC(O)(CC(=O)O)C(=O)O`, with -3.628%; and `Cc1ccc(CNC(c2cccc(F)c2)c2nccn2C)o1.Cl` (centres undefined), with 79.6%; and `c1ccc2sc(N3CCN(c4ncnc5c4CCC5)CC3)nc2c1`, with -9.42%.
On to `Cc1ccc(-n2cc(CN3CCOCC3)c(-c3cccc(C)c3)n2)cc1`, for which the “Percent Effect” value is listed as 101.4%.
For `CC1c2ncc(CNC(=O)C3CC3)n2CCN1CC1CCC1.O=C(O)C(F)(F)F` (centres undefined), the “Percent Effect” value is on record as -0.1216%.
Regarding `Cc1cnc(C(=O)N2C[C@H]3CC[C@@H]2CN(c2cnccn2)C3)cn1`, the “Percent Effect” value was -7.052%.
For `CNC(=O)CN1CC[C@H]2CN(C(=O)c3cc[nH]n3)C[C@H]2C1.O=C(O)C(F)(F)F`, the “Percent Effect” value is on record as 6.516%.
As for `O=C(N1CCCO1)[C@@]12CCO[C@@H]1CCN(Cc1ccc(F)cc1)C2.O=C(O)C(F)(F)F`, the “Percent Effect” value is reported as -15.72%.
For the compound `O=C(O)C(F)(F)F.O=C(c1cccnc1)N1C[C@H]2CN(Cc3cccc(F)c3)C(=O)[C@H]2C1`, the “Percent Effect” value is given as -29.23%.
Then `Cc1ccc(C(=O)N2Cc3c(CN4CCCCC4)nn(C)c3C2)cc1F.O=C(O)C(F)(F)F`, with -32.35%.
As to `CN(C)c1ncc2c(c1C(=O)O)CCN(Cc1ccco1)C2.O=C(O)C(F)(F)F.O=C(O)C(F)(F)F`, the “Percent Effect” value was 10.22%.
For the compound `CO[C@@H]1CCN(Cc2cccs2)[C@@H]2CN(Cc3ccncc3)C[C@@H]21.O=C(O)C(F)(F)F.O=C(O)C(F)(F)F.O=C(O)C(F)(F)F`, the “Percent Effect” value was 42.16%.
As to `COCC(=O)N1CCC2(CC1)CNc1ccc(F)cc12.O=C(O)C(F)(F)F`, the “Percent Effect” value is recorded as -6.982%.
Then `Cc1nc(N)ncc1C(=O)N1CCCC(CCc2ccc(F)cc2)C1` (centres undefined), with -19.18%; and `CCN1C[C@H]2[C@@H](C1)N(C(=O)Cc1ccsc1)CC[C@H]2OC.O=C(O)C(F)(F)F`, with -3.863%; and `Cc1nc(CN2C(=O)COC3(CCN(C)CC3)C2C)cs1.O=C(O)C(F)(F)F` (centres undefined), with -6.14%.
Turning to `COc1cccc(-c2nc(CNCCc3cccnc3)cs2)c1`, the “Percent Effect” value was -0.6336%.
Regarding `O=C(O)C(F)(F)F.O=C1COC2(CCN(c3ccccn3)CC2)CN1`, the “Percent Effect” value is 64.38%.
`CCNC(=O)c1cn2cc(-c3ccccc3Cl)n(CC3CC3)c(=O)c2n1`: the “Percent Effect” value came out at 99.63%.
`O=C(c1cscn1)N1CC[C@H]2C[C@H](c3nnc(C4CC4)o3)O[C@@H]2C1`: the “Percent Effect” value stood at 27.2%.
Turning to `Cc1noc(C)c1CN1CC[C@H]2OCC[C@@]2(C(=O)N(C)C)C1.O=C(O)C(F)(F)F`, the “Percent Effect” value was -9.212%.
`CCc1nc(CNC(C)Cn2cccn2)cs1` (centres undefined): the “Percent Effect” value is reported as 11.1%.
Turning to `CCOC(=O)CSc1nnc([C@@H](N)C(C)C)o1.Cl`, the “Percent Effect” value is reported as -3.757%.
For the compound `O=C(O)C(F)(F)F.O=C(O)C(F)(F)F.c1cncc(C2COC3(CCN(CC4CCOCC4)CC3)C2)c1` (centres undefined), the “Percent Effect” value was found to be -13.27%.
`O=C(O)C(F)(F)F.c1ccn(Cc2nnc3n2CCCN(Cc2ccoc2)C3)c1`: the “Percent Effect” value was -15.36%.
As to `Cc1nc2ccccc2nc1CN(C)CC1CCCN1c1cccnn1` (centres undefined), the “Percent Effect” value is recorded as 18.99%.

Source of the values: ChEMBL document CHEMBL3988442, “University of Dundee, Small-Polar-MMV Screening Library” (2021).
